This is an account of results in PubChem BioAssay (NCATS).

The structures appear in SMILES notation. Results filed as inconclusive are left out. Where a call stands in place of a potency, no number is given. Calls of active or inactive are those of the source. The call rests on the fitted dose curve; in most records, active means well fitted inhibition curve with a large enough effect; inconclusive means small, poorly fitted or top-dose-only effect; inactive means flat fitted curve, though single readings scatter. Residues, ends and D or L forms follow the SMILES beside them. *: point of attachment. Cbz = O=C(OCc1ccccc1)*

The experiment is described as follows: qHTS to identify inhibitors of the type 1 interferon - major histocompatibility complex class I in skeletal muscle: primary screen against the NCATS LOPAC collection (AID 1347405).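 Further: lytic HiBiT luminescence reporting HLA-B protein level.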 Particulars: iHSKM muscle cells, IFN-b-induced MHC-I HiBiT luminescence, 24 h; series mostly up to 45.9 µM. In a few lines:
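CRISPR-engineered immortalized human myoblasts (C25cl48) with HiBiT fused to endogenous HLA-B*08:01, stimulated with 4 ng/ml IFN-beta. LOPAC compounds tested as a 7-point 1:4.3 titration (top 46 uM final), 24 h at 37 C; lytic HiBiT luminescence read.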
On to `Cc1ccc2c(c1)C(N1CCN(C)CC1)=Nc1cccnc1N2`, for which the Potency result is “inactive”.
Next, `NS(=O)(=O)c1cccc2c1c([N+](=O)[O-])cc1nc(O)c(O)nc12`: “inactive”; `CC(/C=C/c1cccc(Oc2ccc(F)cc2)c1)N(O)C(N)=O` (stereo not drawn): “inactive”.
With `NC(C(=O)N[C@@H]1C(=O)N2C(C(=O)O)=C(Cl)CS[C@H]12)c1ccccc1` (stereo partly drawn), the Potency result was “inactive”.
Next, `O=C1C2C=CC=CC2=NC(=S)N1CCN1CCC(=C(c2ccc(F)cc2)c2ccc(F)cc2)CC1` (stereo not drawn): “inactive”; `CCCCCCC(=O)OC1CC(C)(C)NC(C)(C)C1`: “inactive”; `CC(=O)NCCc1c[nH]c2ccc(O)cc12`: “inactive”.
`COC(=O)[C@H](NC(=O)c1cc(-c2ccccc2)nc2ccccc12)c1ccccc1`: the Potency entry is “inactive”.
Then `Oc1cc(O)c2c(c1)O[C@H](c1ccc(O)c(O)c1)[C@@H](O)C2`, with “inactive”.
`O=C(O)c1cc2cc(F)ccc2[nH]1`: the Potency result is “inactive”.
With `NC1CCN(O)C1=O` (stereo not drawn), the Potency result is “inactive”.
Then `C=C(C)C1CC=C(C(=O)O)CC1` (stereo not drawn), with “inactive”.
Regarding `Cn1cc(C(F)(F)F)nc1-c1ccc(OCC(O)CNCCOc2ccc(O)c(C(N)=O)c2)cc1` (stereo not drawn), the Potency result is “inactive”.
Then `COc1ccc(CCn2nnnc2C2(c3ccc(C)cc3)CC2)cc1`, with “inactive”; and `CC(C)[C@H](NC(=O)OCc1ccccc1)C(=O)N[C@H](C=O)Cc1ccccc1` (Cbz-Val-Phe-aldehyde), with “inactive”.
Then `O=c1ccc2c(OCCCCc3ccccc3)c3ccoc3cc2o1`, with “inactive”.
Next, `OCC1NCC(O)C(O)C1O` (stereo not drawn): “inactive”; `N[C@@H](CCCC(=O)O)C(=O)O`: “inactive”; `NC(N)=NC(N)=Nc1ccccc1`: “inactive”.
As for `CC1=C(/C=C/C(C)=C/C=C/C(C)=C\C(=O)O)C(C)(C)CCC1`, the Potency entry was “inactive”.
Next, `NC1C=CC=C(C(=O)O)C1` (stereo not drawn): “inactive”; `N[C@@H](CS(=O)O)C(=O)O`: “inactive”; `Cc1nc(N=Nc2ccc(S(=O)(=O)O)cc2S(=O)(=O)O)c(COP(=O)(O)O)c(C=O)c1O`: “inactive”.
Then `COc1cccc(OC)c1OCCNCC1CSc2ccccc2O1` (stereo not drawn), with “inactive”; and `C[C@H]1CC2C3CCC4=CC(=O)C=C[C@]4(C)[C@@]3(Cl)[C@@H](O)C[C@]2(C)[C@@]1(O)C(=O)CO` (stereo partly drawn), with “inactive”.
Then `O=C(O)c1ccccc1Nc1ccccc1`, with “inactive”; and `O=C(O)CCC(=O)N1CCCC1C(=O)O` (stereo not drawn), with “inactive”.
As to `COc1cc(CNC(=O)CCCCCCC(C)C)ccc1O`, the Potency result is “inactive”.
As for `O=C(O)Cc1ccc(O)c(O)c1`, the Potency result is “inactive”.
Regarding `Nn1nnc2ccccc21`, the Potency entry was “inactive”.
Next, `COc1cc(/C=C(\C#N)C(=O)c2ccc(O)c(O)c2)cc(I)c1O`: “inactive”; `O=C(O)Cc1c[nH]c2ccc(O)cc12`: “inactive”; `CCCC(=O)NCCc1c2n(c3ccc(OC)cc13)CCCc1ccccc1-2`: “inactive”.
As for `Oc1ccc(Cn2cc[nH]c2=S)cc1`, the Potency result is “inactive”.
`CCCc1c(OCCCOc2ccc(OCC(=O)O)cc2)ccc(C(C)=O)c1O`: the Potency result is “inactive”.
For `NCCC1CCCC(CCN)N1` (stereo not drawn), the Potency result was “inactive”.
On to `c1ccc2nc(C3=NCCN3)ccc2c1`, for which the Potency result is “inactive”.
Then `N#CC(C#N)=C(N)/C(C#N)=C/c1ccc(O)cc1`, with “inactive”.
